Screens deposited in PubChem BioAssay by National Center for Advancing Translational Sciences (NCATS).
Methyltransferases: Primary Screen for Target Class Profiling of Small Molecule Inhibitors of Methyltransferases; 3.9% of 25,000 active; calls only at 40 µM; AID 1745853, 2022; purified enzyme, MTase-Glo SAH luminescence; active compounds read low; call rule not given here
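Each enzyme was assayed with SAM and its substrate. SAH formation detected by MTase-Glo luminescence; single-point 40 uM screen[…].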
Calls only. The full list was thinned out, with hits kept by preference.

What do the screens show for `O=C(c1cc(F)ccc1F)N1CCCCC1c1nc(-c2cnccn2)n[nH]1` (stereo unspecified)?
Methyltransferases: inactive

Results for COc1ccc(CCN2C(=O)c3cc4ccccc4n3CC2(C)C(=O)NCc2ccccc2)cc1OC (stereo unspecified) ?
Methyltransferases: inactive

Results for O=C(/C=C/c1ccc(O)c(O)c1)OCCc1ccccc1 ?
Methyltransferases: inactive

What do the screens show for `CN1CCCN(C(=O)c2ccccc2F)c2ccccc21`?
Methyltransferases: inactive

What do the screens show for `O=C(O)C1=CC(=C(c2ccc(O)c(C(=O)O)c2)c2ccc(O)c(C(=O)O)c2)C=CC1=O`?
Methyltransferases: active

What do the screens show for `CC1(C(=O)NCc2ccccc2)Cn2nc(-c3ccccc3)cc2C(=O)N1C1CC1` (stereo unspecified)?
Methyltransferases: inactive

How did Cc1ccc(C)c(CN2CC(=O)N(Cc3ccccc3)c3ccccc3S2(=O)=O)c1 do in these assays?
Methyltransferases: inactive

What do the screens show for `C=CCc1ccc(O[C@@H]2O[C@H](CO[C@@H]3O[C@@H](C)[C@H](O)[C@@H](O)[C@H]3O)[C@@H](O)[C@H](O)[C@H]2O)cc1`?
Methyltransferases: inactive

What do the screens show for `CCCCN1C(=O)c2cc(C(=O)Nc3cc(Cl)ccc3C)nn2CC1(C)C(=O)NC1CCCC1` (stereo unspecified)?
Methyltransferases: inactive

What do the screens show for `CCCC1c2cccn2CCN1C(=O)Nc1cc(C)cc(C)c1` (stereo unspecified)?
Methyltransferases: inactive

What do the screens show for `CC1CCC(NC(=O)C2(C)Cn3c(cc4occc43)C(=O)N2CCc2ccccc2)CC1` (stereo unspecified)?
Methyltransferases: inactive

What do the screens show for `CC1(C(=O)NC2CCCCCCC2)Cn2c(cc3sccc32)C(=O)N1Cc1ccc2c(c1)OCO2` (stereo unspecified)?
Methyltransferases: inactive

How did COc1ccc(CCO[C@@H]2O[C@H](CO[C@@H]3OC[C@H](O)[C@H](O)[C@H]3O)[C@@H](O)[C@H](O)[C@H]2O)cc1 do in these assays?
Methyltransferases: active

Results for Cn1c(=O)c2ccc(C(=O)NC3CCCC3)cc2n2c(SCC(N)=O)nnc12 ?
Methyltransferases: inactive

How did O=C(NCCc1nc2cccnc2n1-c1ccccc1)c1cccnc1 do in these assays?
Methyltransferases: inactive

What do the screens show for `COC(=O)c1cc2n(n1)CC(C)(C(=O)NC1CCCCC1)N(c1cc(C)ccc1C)C2=O` (stereo unspecified)?
Methyltransferases: inactive

Results for CCCn1c(=O)c2ccc(Cl)cc2n2c(=O)n(CC(=O)Nc3ccc(F)cc3)nc12 ?
Methyltransferases: inactive

Results for Cc1ccc(CNC(=O)CCCc2nnc3n4nc(-c5ccccc5)nc4c4ccccc4n23)cc1 ?
Methyltransferases: inactive

How did CCOC(=O)Cn1cccc1-c1nc(-c2ccc(OC)cc2)c(-c2ccc(OC)cc2)s1 do in these assays?
Methyltransferases: active

What do the screens show for `CC1CCC(NC(=O)C2(C)Cn3c(ccc3-c3ccccc3)C(=O)N2CCCc2ccccc2)CC1` (stereo unspecified)?
Methyltransferases: inactive

How did O=C(NCCCc1ccccc1)c1cccc(-c2cc(O)c3ncccc3c2)c1 do in these assays?
Methyltransferases: active

Results for O=C1c2ccccc2C(=O)c2c(NCCc3ccc(O)cc3)ccc(NCCc3ccc(O)cc3)c21 ?
Methyltransferases: active

Results for CC1(C(=O)NCc2ccccc2Cl)Cn2cnc(C(=O)NCCCc3ccccc3)c2C(=O)N1C1CC1 (stereo unspecified) ?
Methyltransferases: inactive

Results for COC(=O)c1cc2n(n1)CC(C)(C(=O)NC1CCC(C)CC1)N(Cc1ccccc1Cl)C2=O (stereo unspecified) ?
Methyltransferases: inactive

Results for COc1ccc2cc3n(c2c1)CC(C)(C(=O)NC1CCCC1)N(CCc1ccccc1)C3=O (stereo unspecified) ?
Methyltransferases: inactive

Results for COC(=O)c1ccc2nc(C[C@@H]3C[C@@H](C(C)C)[C@H](CNC(=O)c4cccnc4)C=C3C)[nH]c2c1 ?
Methyltransferases: inactive

How did CCN(CC)c1ccc(NS(=O)(=O)c2ccc3[nH]c4c(c3c2)CCCC4)c(C)c1 do in these assays?
Methyltransferases: inactive

What do the screens show for `COC(=O)c1ncn2c1C(=O)N(Cc1ccc(SC)cc1)C(C)(C(=O)NCc1ccccc1)C2` (stereo unspecified)?
Methyltransferases: inactive

How did O=C(c1nc2c(o1)CCN(Cc1cccc(F)c1)CC2)N1CCOCC1 do in these assays?
Methyltransferases: inactive

What do the screens show for `CC(C)c1ccc(N2C(=O)c3cc4ccccc4n3CC2(C)C(=O)NC2CCCC2)cc1` (stereo unspecified)?
Methyltransferases: inactive

What do the screens show for `O=C1CN(Cc2ccc(Br)cc2)S(=O)(=O)c2ccccc2N1Cc1ccccc1F`?
Methyltransferases: inactive

Results for CC(C)c1ccc(NS(=O)(=O)c2ccc3[nH]c4c(c3c2)CCCC4)cc1 ?
Methyltransferases: inactive

What do the screens show for `COc1ccccc1CN1C(=O)c2cc3c(OC)ccc(OC)c3n2CC1(C)C(=O)NC1CCCC1` (stereo unspecified)?
Methyltransferases: inactive

Results for COC(=O)c1ccc(=O)c2nc3/c(=C/O)c(O)cc(=O)c3[nH]c12 ?
Methyltransferases: active
